# Test results as given in publication PMC7862700, “An all-to-all approach to the identification of sequence-specific readers for epigenetic DNA modifications on cytosine”.
# Columns and labels:
# Experiment in all cases: DAPPL (digital affinity profiling via proximity ligation, sequencing); 10 mM Tris-HCl pH 7.5, 50 mM NaCl, 1 mM DTT, 4% glycerol, room temperature, 30 min; GST-TFs on glutathione beads, 16-mer random dsDNA library, 0.1% formaldehyde crosslink after washing; high values mean tight binding
# FLI1 = molecular target: T1, FLI1 (Homo sapiens, UniProt Q01543 1-452); conditions: protein: recombinant; tags: N-terminal GST; dsDNA, one strand shown
# T1 sequence: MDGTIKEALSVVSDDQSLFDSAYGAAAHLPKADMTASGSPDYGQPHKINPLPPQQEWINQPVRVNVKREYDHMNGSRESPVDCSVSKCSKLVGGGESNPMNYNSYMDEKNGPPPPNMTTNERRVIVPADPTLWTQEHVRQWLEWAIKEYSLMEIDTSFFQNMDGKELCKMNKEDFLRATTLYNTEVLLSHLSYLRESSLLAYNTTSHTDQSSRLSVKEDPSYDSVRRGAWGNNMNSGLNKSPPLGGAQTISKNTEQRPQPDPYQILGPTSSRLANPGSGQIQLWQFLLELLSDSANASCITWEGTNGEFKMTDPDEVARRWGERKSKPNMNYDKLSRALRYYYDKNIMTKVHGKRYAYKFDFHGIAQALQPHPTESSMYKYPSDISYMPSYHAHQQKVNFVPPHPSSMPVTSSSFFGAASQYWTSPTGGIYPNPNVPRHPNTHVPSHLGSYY
# Method in brief: (§1)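 After expression in yeast as GST fusions, human transcription factors were bound to glutathione beads, DNA-barcoded and mixed with a tag-only sample. The pools were incubated with 200 nmole of a 16-mer random double-stranded DNA library in Tris/NaCl/DTT/glycerol buffer (30 min, room temperature), washed and crosslinked with 0.1% formaldehyde. Proximity ligation with BsaI/T4 ligase ran for 1 h at 37 °C, before PCR amplification and sequencing on an Illumina NextSeq500. Binding signal is a hexamer's read frequency for a factor divided by its frequency for the tag-only sample.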
# ELK1 = molecular target: T2, ELK1 (Homo sapiens, UniProt P19419 1-428); conditions: protein: recombinant; tags: N-terminal GST; dsDNA, one strand shown
# T2 sequence: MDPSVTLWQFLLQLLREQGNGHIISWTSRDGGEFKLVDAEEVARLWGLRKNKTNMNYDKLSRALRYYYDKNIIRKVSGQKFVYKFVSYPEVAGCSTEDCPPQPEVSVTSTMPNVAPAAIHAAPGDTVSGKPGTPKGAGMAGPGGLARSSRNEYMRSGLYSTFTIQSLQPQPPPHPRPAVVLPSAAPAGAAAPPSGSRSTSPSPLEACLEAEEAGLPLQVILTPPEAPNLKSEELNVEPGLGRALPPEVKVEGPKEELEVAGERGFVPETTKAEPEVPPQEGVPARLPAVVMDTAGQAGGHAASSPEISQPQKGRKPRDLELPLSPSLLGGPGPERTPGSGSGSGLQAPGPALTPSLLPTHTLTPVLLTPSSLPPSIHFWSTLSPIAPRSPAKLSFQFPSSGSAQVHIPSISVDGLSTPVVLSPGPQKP
# Method in brief: as §1
# GABPA = molecular target: T3, GABPA (Homo sapiens, UniProt Q06546 1-454); conditions: protein: recombinant; tags: N-terminal GST; dsDNA, one strand shown
# T3 sequence: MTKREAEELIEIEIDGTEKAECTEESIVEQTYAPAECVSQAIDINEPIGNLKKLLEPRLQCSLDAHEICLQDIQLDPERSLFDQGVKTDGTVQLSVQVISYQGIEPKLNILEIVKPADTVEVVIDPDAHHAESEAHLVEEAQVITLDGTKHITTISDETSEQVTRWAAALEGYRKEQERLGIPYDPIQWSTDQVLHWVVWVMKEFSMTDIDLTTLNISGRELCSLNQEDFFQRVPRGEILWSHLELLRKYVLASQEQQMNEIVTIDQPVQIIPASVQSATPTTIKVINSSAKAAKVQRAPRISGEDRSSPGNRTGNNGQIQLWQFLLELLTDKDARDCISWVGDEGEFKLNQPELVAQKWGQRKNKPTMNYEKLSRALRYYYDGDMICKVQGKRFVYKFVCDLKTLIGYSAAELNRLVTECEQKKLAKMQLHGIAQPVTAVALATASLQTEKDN
# Method in brief: as §1
# ERG = molecular target: T4, ERG (Homo sapiens, UniProt P11308 1-479); conditions: protein: recombinant; tags: N-terminal GST; dsDNA, one strand shown
# T4 sequence: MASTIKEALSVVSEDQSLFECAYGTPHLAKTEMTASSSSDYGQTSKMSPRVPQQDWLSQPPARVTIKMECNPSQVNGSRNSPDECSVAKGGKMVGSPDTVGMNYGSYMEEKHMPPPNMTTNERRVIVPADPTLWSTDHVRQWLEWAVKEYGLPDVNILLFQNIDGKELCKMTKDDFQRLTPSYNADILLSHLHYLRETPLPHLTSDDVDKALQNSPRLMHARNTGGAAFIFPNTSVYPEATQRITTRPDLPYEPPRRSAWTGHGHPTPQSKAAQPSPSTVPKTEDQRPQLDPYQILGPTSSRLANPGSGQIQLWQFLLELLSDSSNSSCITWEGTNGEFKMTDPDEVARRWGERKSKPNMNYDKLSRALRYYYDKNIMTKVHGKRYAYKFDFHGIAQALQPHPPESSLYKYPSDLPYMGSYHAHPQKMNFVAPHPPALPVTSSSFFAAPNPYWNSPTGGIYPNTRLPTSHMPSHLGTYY
# Method in brief: as §1
# ELF1 = ELF1 (Homo sapiens, UniProt P32519 1-619); conditions: protein: recombinant; tags: N-terminal GST; dsDNA, one strand shown
# Chain of ELF1 (P32519 whole entry): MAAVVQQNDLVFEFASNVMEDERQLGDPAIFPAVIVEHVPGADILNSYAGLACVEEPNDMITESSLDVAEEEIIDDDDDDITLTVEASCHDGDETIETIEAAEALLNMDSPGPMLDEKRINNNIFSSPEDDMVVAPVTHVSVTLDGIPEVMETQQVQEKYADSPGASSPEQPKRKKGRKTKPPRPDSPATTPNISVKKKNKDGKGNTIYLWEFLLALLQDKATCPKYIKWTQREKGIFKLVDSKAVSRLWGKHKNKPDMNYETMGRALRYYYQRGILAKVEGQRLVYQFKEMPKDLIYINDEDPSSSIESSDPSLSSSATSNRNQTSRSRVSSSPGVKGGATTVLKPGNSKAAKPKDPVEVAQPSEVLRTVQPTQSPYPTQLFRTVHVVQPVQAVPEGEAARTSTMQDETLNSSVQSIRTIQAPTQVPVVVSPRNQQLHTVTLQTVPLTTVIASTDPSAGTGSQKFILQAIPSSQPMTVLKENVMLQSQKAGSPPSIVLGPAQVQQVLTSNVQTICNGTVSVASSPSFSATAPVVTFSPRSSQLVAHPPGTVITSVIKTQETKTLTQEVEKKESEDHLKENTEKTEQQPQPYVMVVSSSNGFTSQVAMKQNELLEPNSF
# Method in brief: as §1
# EHF = molecular target: T5, EHF (Homo sapiens, UniProt Q9NZC4 1-300); conditions: protein: recombinant; tags: N-terminal GST; dsDNA, one strand shown
# T5 sequence: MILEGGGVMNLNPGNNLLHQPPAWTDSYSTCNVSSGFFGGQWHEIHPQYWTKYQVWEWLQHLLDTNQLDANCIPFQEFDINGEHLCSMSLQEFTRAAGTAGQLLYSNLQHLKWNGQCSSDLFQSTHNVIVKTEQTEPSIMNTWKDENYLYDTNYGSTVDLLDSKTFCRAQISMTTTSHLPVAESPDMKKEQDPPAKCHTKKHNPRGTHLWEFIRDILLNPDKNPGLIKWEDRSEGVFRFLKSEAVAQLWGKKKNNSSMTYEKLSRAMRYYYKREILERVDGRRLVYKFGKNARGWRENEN
# Method in brief: as §1
# SPI1 = SPI1 (Homo sapiens, UniProt P17947 1-270); conditions: protein: recombinant; tags: N-terminal GST; dsDNA, one strand shown
# Method in brief: as §1
# SPIB = SPIB (Homo sapiens, UniProt Q01892 1-262); conditions: protein: recombinant; tags: N-terminal GST; dsDNA, one strand shown
# Chain of SPIB (Q01892 whole entry): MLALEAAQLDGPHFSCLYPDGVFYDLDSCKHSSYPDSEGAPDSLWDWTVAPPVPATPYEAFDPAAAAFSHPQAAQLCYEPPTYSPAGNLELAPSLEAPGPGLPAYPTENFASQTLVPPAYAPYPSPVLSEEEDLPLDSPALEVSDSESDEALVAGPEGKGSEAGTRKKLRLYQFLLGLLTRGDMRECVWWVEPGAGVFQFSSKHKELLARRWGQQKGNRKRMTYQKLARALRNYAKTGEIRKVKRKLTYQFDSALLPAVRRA
# Method in brief: as §1
# ELK3 = molecular target: T6, ELK3 (Homo sapiens, UniProt P41970 1-407); conditions: protein: recombinant; tags: N-terminal GST; dsDNA, one strand shown
# T6 sequence: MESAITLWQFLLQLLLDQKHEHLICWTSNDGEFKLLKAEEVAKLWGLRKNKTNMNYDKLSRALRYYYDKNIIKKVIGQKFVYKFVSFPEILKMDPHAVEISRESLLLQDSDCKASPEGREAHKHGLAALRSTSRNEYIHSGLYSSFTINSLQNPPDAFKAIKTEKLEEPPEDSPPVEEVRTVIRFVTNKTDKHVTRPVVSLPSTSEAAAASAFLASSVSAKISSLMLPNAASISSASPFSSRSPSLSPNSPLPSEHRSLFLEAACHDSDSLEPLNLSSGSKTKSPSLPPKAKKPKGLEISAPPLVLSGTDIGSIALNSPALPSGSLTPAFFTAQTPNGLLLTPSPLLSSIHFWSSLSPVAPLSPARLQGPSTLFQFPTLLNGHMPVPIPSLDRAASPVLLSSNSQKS
# Method in brief: as §1
# FEV = molecular target: T7, FEV (Homo sapiens, UniProt Q99581 1-238); conditions: protein: recombinant; tags: N-terminal GST; dsDNA, one strand shown
# T7 sequence: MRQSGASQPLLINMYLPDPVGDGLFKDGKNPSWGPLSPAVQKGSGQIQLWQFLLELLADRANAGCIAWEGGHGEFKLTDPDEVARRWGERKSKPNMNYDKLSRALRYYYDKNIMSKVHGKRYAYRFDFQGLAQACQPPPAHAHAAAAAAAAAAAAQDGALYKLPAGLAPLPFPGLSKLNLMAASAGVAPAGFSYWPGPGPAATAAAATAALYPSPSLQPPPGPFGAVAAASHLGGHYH
# Method in brief: as §1
# ETV5 = ETV5 (Homo sapiens, UniProt P41161 1-510); conditions: protein: recombinant; tags: N-terminal GST; dsDNA, one strand shown
# Chain of ETV5 (P41161 whole entry): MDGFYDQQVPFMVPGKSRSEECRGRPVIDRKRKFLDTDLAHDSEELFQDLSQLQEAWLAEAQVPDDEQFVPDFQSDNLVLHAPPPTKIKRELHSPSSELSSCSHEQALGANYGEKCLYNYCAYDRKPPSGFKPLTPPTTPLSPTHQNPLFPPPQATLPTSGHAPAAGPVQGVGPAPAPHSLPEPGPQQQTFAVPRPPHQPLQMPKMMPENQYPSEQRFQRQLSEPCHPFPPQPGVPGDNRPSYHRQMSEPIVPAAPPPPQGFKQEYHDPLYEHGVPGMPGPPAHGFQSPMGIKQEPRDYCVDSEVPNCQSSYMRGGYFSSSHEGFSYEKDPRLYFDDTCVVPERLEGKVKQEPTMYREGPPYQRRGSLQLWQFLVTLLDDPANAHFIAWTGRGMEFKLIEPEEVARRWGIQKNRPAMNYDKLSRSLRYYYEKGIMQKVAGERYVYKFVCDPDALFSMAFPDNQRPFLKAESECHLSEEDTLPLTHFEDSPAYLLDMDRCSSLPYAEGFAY
# Method in brief: as §1
# HSF1 = HSF1 (Homo sapiens, UniProt Q00613 1-529); conditions: protein: recombinant; tags: N-terminal GST; chain copies: 3; dsDNA, one strand shown
# Chain of HSF1 (Q00613 whole entry): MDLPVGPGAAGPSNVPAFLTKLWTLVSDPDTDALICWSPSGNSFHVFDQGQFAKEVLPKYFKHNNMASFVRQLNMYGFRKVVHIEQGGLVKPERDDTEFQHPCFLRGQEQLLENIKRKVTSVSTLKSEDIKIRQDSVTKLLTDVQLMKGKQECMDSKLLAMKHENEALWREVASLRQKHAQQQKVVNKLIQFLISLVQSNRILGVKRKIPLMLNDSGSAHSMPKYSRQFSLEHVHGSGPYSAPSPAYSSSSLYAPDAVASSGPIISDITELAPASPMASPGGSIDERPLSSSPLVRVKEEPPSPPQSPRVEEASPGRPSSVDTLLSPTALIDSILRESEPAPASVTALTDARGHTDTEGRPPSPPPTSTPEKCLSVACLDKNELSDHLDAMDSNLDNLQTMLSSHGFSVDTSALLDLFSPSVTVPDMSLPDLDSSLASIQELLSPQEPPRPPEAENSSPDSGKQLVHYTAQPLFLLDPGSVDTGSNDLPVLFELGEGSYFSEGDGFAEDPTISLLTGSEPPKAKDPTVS
# Method in brief: as §1
# SPIC = molecular target: T8, SPIC (Homo sapiens, UniProt Q8N5J4 1-248); conditions: protein: recombinant; tags: N-terminal GST; dsDNA, one strand shown
# T8 sequence: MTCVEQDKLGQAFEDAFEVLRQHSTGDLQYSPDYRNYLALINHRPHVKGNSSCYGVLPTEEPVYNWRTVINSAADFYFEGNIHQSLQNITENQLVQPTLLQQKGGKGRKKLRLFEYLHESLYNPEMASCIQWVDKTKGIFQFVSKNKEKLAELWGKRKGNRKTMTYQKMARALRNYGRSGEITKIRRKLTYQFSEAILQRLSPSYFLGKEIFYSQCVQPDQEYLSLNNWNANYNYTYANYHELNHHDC
# Method in brief: as §1
# ELF4 = ELF4 (Homo sapiens, UniProt Q99607 1-663); conditions: protein: recombinant; tags: N-terminal GST; dsDNA, one strand shown
# Chain of ELF4 (Q99607 whole entry): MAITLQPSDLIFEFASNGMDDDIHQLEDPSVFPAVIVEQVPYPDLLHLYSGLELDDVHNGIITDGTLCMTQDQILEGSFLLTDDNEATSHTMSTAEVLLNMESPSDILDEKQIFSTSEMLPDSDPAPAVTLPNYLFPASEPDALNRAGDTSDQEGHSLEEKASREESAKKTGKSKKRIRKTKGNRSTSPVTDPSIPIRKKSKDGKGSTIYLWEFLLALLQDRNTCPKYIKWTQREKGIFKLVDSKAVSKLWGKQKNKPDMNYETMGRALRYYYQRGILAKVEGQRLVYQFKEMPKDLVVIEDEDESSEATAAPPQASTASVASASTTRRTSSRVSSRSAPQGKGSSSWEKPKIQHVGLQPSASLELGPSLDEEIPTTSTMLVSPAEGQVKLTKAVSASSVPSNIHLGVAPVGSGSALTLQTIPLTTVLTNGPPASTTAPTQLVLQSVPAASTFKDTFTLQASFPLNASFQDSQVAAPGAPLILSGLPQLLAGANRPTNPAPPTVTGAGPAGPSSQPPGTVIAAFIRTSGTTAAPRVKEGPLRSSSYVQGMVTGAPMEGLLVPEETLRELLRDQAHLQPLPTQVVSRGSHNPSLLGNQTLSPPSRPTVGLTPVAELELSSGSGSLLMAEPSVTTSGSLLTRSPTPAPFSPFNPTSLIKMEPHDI
# Method in brief: as §1
# ELK4 = molecular target: T9, ELK4 (Homo sapiens, UniProt P28324-2 1-405); conditions: protein: recombinant; tags: N-terminal GST; dsDNA, one strand shown
# T9 sequence: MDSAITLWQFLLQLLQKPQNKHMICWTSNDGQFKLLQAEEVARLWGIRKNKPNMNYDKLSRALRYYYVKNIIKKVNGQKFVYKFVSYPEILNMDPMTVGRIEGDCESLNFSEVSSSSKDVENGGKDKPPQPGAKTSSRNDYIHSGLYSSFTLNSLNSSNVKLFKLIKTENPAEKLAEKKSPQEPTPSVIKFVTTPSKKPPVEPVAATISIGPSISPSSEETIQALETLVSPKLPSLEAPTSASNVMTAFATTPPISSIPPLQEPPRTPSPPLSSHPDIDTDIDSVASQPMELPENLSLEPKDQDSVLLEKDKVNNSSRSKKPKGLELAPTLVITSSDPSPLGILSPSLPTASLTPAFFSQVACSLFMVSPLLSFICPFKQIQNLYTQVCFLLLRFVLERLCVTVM
# Method in brief: as §1
# ETV2 = molecular target: T10, ETV2 (Homo sapiens, UniProt O00321 1-342); conditions: protein: recombinant; tags: N-terminal GST; dsDNA, one strand shown
# T10 sequence: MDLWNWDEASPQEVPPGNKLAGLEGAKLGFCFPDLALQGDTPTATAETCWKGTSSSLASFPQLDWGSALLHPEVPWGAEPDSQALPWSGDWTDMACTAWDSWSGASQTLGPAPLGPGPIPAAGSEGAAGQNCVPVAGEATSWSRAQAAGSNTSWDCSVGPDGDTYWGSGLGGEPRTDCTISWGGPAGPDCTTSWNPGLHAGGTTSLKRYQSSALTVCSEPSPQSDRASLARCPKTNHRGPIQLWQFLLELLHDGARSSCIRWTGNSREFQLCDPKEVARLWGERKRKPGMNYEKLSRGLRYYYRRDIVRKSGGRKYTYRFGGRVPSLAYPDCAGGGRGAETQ
# Method in brief: as §1
# ELF3 = molecular target: T11, ELF3 (Homo sapiens, UniProt P78545 1-371); conditions: protein: recombinant; tags: N-terminal GST; dsDNA, one strand shown
# T11 sequence: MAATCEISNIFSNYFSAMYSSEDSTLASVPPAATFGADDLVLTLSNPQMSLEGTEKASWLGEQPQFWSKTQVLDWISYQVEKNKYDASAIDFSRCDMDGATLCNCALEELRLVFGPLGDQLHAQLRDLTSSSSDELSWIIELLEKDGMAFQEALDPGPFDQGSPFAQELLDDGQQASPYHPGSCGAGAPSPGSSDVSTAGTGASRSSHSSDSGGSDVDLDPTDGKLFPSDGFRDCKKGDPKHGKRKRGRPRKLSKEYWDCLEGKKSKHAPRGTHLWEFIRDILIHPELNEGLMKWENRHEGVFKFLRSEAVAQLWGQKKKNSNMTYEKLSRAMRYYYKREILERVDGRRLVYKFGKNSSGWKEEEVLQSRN
# Method in brief: as §1
# CRX = CRX (Homo sapiens, UniProt O43186 1-299); conditions: protein: recombinant; tags: N-terminal GST; dsDNA, one strand shown
# Chain of CRX (O43186 whole entry): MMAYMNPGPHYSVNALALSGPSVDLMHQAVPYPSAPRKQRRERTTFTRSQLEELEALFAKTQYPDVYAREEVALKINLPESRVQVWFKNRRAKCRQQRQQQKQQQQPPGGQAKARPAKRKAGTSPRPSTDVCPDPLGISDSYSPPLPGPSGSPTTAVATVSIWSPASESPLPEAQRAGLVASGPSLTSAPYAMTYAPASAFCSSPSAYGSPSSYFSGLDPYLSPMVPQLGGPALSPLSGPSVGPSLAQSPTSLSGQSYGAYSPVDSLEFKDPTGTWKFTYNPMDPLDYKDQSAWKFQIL
# Method in brief: as §1
# ETV1 = ETV1 (Homo sapiens, UniProt P50549 1-477); conditions: protein: recombinant; tags: N-terminal GST; dsDNA, one strand shown
# Chain of ETV1 (P50549 whole entry): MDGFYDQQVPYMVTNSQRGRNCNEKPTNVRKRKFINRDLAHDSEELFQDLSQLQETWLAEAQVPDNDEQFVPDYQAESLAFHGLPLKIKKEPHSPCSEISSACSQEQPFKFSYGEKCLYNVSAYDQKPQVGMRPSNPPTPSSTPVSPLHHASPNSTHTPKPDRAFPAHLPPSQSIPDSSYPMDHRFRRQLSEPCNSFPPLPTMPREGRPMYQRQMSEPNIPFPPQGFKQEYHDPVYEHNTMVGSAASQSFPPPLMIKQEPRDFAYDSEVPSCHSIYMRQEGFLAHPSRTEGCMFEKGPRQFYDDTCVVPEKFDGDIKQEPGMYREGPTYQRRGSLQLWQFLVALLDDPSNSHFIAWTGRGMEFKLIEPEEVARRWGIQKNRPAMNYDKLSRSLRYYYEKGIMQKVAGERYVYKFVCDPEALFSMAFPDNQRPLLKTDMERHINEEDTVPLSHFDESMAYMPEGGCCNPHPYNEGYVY
# Method in brief: as §1
sequence,measurement,setting,value
AAAAGC,binding signal,FLI1,"1.16 fold enrichment (6-mer frequency, TF over GST control)"
same,binding signal,ELK1,"1.13 fold enrichment (6-mer frequency, TF over GST control)"
same,binding signal,GABPA,"1.14 fold enrichment (6-mer frequency, TF over GST control)"
same,binding signal,ERG,"1.24 fold enrichment (6-mer frequency, TF over GST control)"
same,binding signal,ELF1,"1.2 fold enrichment (6-mer frequency, TF over GST control)"
same,binding signal,EHF,"1.14 fold enrichment (6-mer frequency, TF over GST control)"
same,binding signal,SPI1,"1.55 fold enrichment (6-mer frequency, TF over GST control)"
same,binding signal,SPIB,"1.23 fold enrichment (6-mer frequency, TF over GST control)"
same,binding signal,ELK3,"1.15 fold enrichment (6-mer frequency, TF over GST control)"
same,binding signal,FEV,"1.21 fold enrichment (6-mer frequency, TF over GST control)"
same,binding signal,ETV5,"1.29 fold enrichment (6-mer frequency, TF over GST control)"
same,binding signal,HSF1,"1.3 fold enrichment (6-mer frequency, TF over GST control)"
same,binding signal,SPIC,"1.2 fold enrichment (6-mer frequency, TF over GST control)"
same,binding signal,ELF4,"1.17 fold enrichment (6-mer frequency, TF over GST control)"
same,binding signal,ELK4,"1.3 fold enrichment (6-mer frequency, TF over GST control)"
same,binding signal,ETV2,"1.28 fold enrichment (6-mer frequency, TF over GST control)"
same,binding signal,ELF3,"1.22 fold enrichment (6-mer frequency, TF over GST control)"
same,binding signal,CRX,"1.43 fold enrichment (6-mer frequency, TF over GST control)"
same,binding signal,ETV1,"1.19 fold enrichment (6-mer frequency, TF over GST control)"
